In PubChem BioAssay (NCI) one finds growth data, which are given here for 35 compounds.

The panel holds about 83,000 compounds, 20% with a hit somewhere; the sample as a whole holds those more often.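 Activity criterion: percent growth below 10, measured after cells in 96-well plates were exposed to a single compound concentration for 48 hours.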 A number with no mark means an inactive call. The source made the active and inactive calls.

For this experiment, the system named is CCRF-CEM leukemia. Briefly: NCI-60 one-dose screen, 48 h (100 = growth as untreated, 0 = no growth, -100 = all killed). As to conditions: 10 µM unless noted.
With `COc1ccc(NC(=O)c2sc3nc(C)c(C(O)c4ccc(OC)cc4)cc3c2N)cc1` (stereo not given), the growth is 21.7%.
As to `N#Cc1c(NC(=O)c2cccc(Br)c2)sc2c1CCCC2`, the growth is 63.5%.
Turning to `Clc1ccc(C2CC(c3cccc(Nc4ccncc4)c3)=NN2c2ccccc2)cc1` (stereo not given), the growth was 36.7%.
As for `O=C(OCc1nc2nc(Cl)nc(N3CCOCC3)c2[nH]1)n1ccnc1`, the growth was -12% (active).
The figure for `CC(=O)O[C@]1(C(C)=O)CC[C@H]2[C@@H]3C=C(Cl)C4=CC(=O)CC[C@]4(C)[C@H]3CC[C@@]21C` is 95.3%.
To `CC(=O)c1c[nH]c2ccc(-c3ccnc(Nc4ccc(NC(=O)C5CCCC5)c(CN5CCOCC5)c4)n3)cc12` belongs -11.5% (active).
The figure for `O=C(N/N=C/c1cccnc1)c1ccccc1Nc1cccc(C(F)(F)F)c1` is -52.4% (active).
On to `CN1CCN(CCCOc2ccc3ncnc(Nc4ccc(Oc5cccc(C(F)(F)F)c5)c(Cl)c4)c3c2)CC1`, for which the growth was -9.94% (active).
Consider `CN(C)Cc1c(-c2ccccc2)[nH]c2ccccc12`, for which the growth is 86.5%.
The figure for `O=C(OC(OC(=O)c1cc(Cl)cc(Cl)c1)c1cccc2ccccc12)c1ccccc1` (stereo not given) is 93.6%; for `CCC(C)C(N)C(=O)NNc1n[nH]c(=S)n1N` (stereo not given) it is 99.7%.
To `CC[C@H](C)[C@@H]1NC(=O)[C@H](Cc2ccc(O)cc2)N(C)C(=O)[C@H](Cc2ccccc2)NC(=O)CN(C)C(=O)[C@@H]2CCCN2C(=O)[C@@H](Cc2ccccc2)N(C)C(=O)[C@H](CC(C)C)NC1=O` belongs -7.96% (active); to `C#CC(=O)Nc1cccc(Nc2nc3c(c(NCc4ccccc4)n2)CCCC3)c1`, -8.54% (active).
On to `CCCCCOc1ccc(/C=N/Nc2cc(C)nc3ccc(Br)cc23)cc1`, for which the growth was 3.51% (active).
For the compound `COc1ccc(OC)c(/C=C/[C@H]2O[C@@H](C)[C@H](O)[C@@H]2O)c1`, the growth was 98.3%.
The figure for `COc1ccc(C(=O)c2cc(C)c(OC)c(C)c2)c(OC)c1O` is 16.3%.
The figure for `C=C1C(=O)O[C@H]2[C@H]1CC/C(CNC(=O)/C=C/c1ccc(Br)cc1)=C\CC[C@@]1(C)O[C@@H]21` is -2.6% (active); for `O=C(c1ccccc1)N1N=C(c2ccc(-n3ccc(C(F)(F)F)n3)cc2)CC1c1ccc[nH]1` (stereo not given) it is 85.6%.
`Nc1ncc(C#Cc2cncc(NC(=O)c3cccc(C(F)(F)F)c3)c2)c2cccnc12`: the growth is 48.5%.
For the compound `CCOC(=O)Oc1c(OC)cc(C(=O)O[C@@H]2C[C@@H]3CN4CCc5c([nH]c6cc(OC)ccc56)[C@H]4C[C@@H]3[C@H](C(=O)OC)[C@H]2OC)cc1OC`, the growth is -10.8% (active).
As for `NC(=O)CN1CCN(c2ccccc2Cl)CC1`, the growth is 115%.
To `CSc1nnc2c(=O)n(C)c(=O)n(C)c2n1` belongs 88.3%.
The figure for `COc1cnccc1-c1nc2ccc3[nH]ncc3c2c2c1CCCC2` is 16.4%.
Turning to `c1ccc(-c2nnc(Nc3ccc4c(c3)OCCO4)o2)c(NCc2ccncc2)c1`, the growth is 20.4%.
Regarding `CNC(=O)Nc1ccc(-c2nc(N3CCOCC3)nc3c2cnn3C2CCOCC2)cc1`, the growth is 23.8%.
To `O=C(N/N=C/c1ccc(O)c(O)c1)c1sc2ccccc2c1Cl` belongs 14.1%.
To `COc1cc(C2CC(c3cccc(Nc4ccncc4)c3)=NN2c2ccccc2)cc(OC)c1OC` (stereo not given) belongs 6.7% (active); to `Nc1ccccc1NC(=O)c1ccc(CN2CCC/C(=C\c3cccc(Cl)c3)C2=O)cc1`, 4.02% (active).
The figure for `C[C@H]1[C@H](C)CC[C@]2(CO)CC[C@]3(C)C(=CC[C@@H]4[C@@]5(C)CCCNC(C)(C)[C@@H]5CC[C@]43C)[C@H]12` is -34.7% (active); for `O=c1[nH]nc(-c2ccc(Br)cc2)cc1Cc1ccc(O)cc1` it is -9.56% (active).
As to `CC1(C)CC[C@]2(C(=O)NCC#CCN3CCOCC3)CC[C@]3(C)C(=CC[C@@H]4[C@@]5(C)Cc6c([nH]c7ccccc67)C(C)(C)[C@@H]5CC[C@]43C)[C@@H]2C1`, the growth was 83.1%.
Regarding `COc1ccc(C(=O)/C=C/c2cn(Cc3ccc(Cl)cc3)c3ccccc23)cc1`, the growth is 41.1%.
For the compound `COC(=O)CCCCCCCCC1(C)C=CC(C(C)O)=CC1` (stereo not given), the growth is 99.7%.
To `COc1ccc(-c2nn(Cc3ccccc3)c3c2-c2oncc2CC3)cc1OC` belongs 98.3%; to `COc1ccc(CNC(=O)COc2ccc(/C=N/Nc3nc4ccccc4s3)cc2)cc1`, 62.4%.
